Data: PubChem BioAssay (EPA / NIEHS)
“And” between values parts separate entries of the source, which are not always exact repeats. Equal values may be shown once. Records with an inconclusive call do not appear. The source made the active and inactive calls. How the source made its calls, unless noted: active means hit-call score of the fitted dose curve at least 0.9, where 1 is the maximum; inactive means score below 0.9.

Key:
[1] = TAMU_HCS_1.5hr_SingleDonor1434_Cytotoxicity: Cytotoxicity Assessment using High-content Screening (HCS) Fluorescent Imaging for the Texas A&M University (TAMU) 1.5-hr Human Induced Pluripotent Stem Cell (iPSC)-derived Cardiotoxicity Assay (AID 2284234; active means hit-call score of the fitted dose curve at least 0.9, where 1 is the maximum)
Outline: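 Nuclear counts from Hoechst 33342 imaging define cytotoxicity here, with EC10 (10% cell-count loss relative to DMSO) as point of departure. iPSC cardiomyocytes received 0.2-100 uM test chemical in 0.5% DMSO for 1.5 h at 37 C.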

[2] = TAMU_PeakParms_SingleDonor1434_QT: Texas A&M University (TAMU) 1.5-hr Human Induced Pluripotent Stem Cell (iPSC)-derived Cardiomyocytes Calcium (Ca+2) Flux Assay for Cardiotoxicity: QT (decay-rise ratio) (AID 2284235; active means hit-call score of the fitted dose curve at least 0.9, where 1 is the maximum)
Outline: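 Decay/rise ratio of calcium-flux fluorescence scored after 90 min exposure (37C) of donor 1434 iPSC cardiomyocytes to 0.2–100 uM (0.5% DMSO). Beat-cessation and severe-notch points removed; POD is EC05, a 5% rise over DMSO.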

[3] = read-out: Collagen I, COL1A1 (gene 1277); assay: BSK_MyoF_CollagenI: BioMAP Diversity Plus: MyoF Assay for Collagen I Biomarker Activity (AID 2284238); conditions: primary human lung fibroblasts
Outline: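 Multiplexed primary human lung fibroblast system; Collagen I measured by ELISA at 24 h post-dose. Increases are referenced to DMSO.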

[4] = read-out: Collagen III, COL3A1 (gene 1281); assay: BSK_MyoF_CollagenIII: BioMAP Diversity Plus: MyoF Assay for Collagen III Biomarker Activity (AID 2284239); conditions: primary human lung fibroblasts
Outline: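 Compounds are added to primary human lung fibroblasts and left for 24 hours. Collagen III is then quantified by ELISA. Analysis takes DMSO as baseline and fits increases in signal.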

[5] = read-out: Basic fibroblast growth factor (bFGF), FGF2 (gene 2247); assay: BSK_MyoF_bFGF: BioMAP Diversity Plus: MyoF Assay for Basic fibroblast growth factor (bFGF) Biomarker Activity (AID 2284246); conditions: primary human lung fibroblasts
Outline: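 Primary human lung fibroblast culture, 24 h compound exposure; ELISA read-out of bFGF. Positive-direction fit vs DMSO baseline. Cytotoxicity: SRB stain (0.1% SRB, 10% TCA fixation, 560 nm) in parallel wells.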

[6] = read-out: Collagen IV, COL4A1 (gene 1282); assay: BSK_MyoF_CollagenIV: BioMAP Diversity Plus: MyoF Assay for Collagen IV Biomarker Activity (AID 2284247); conditions: primary human lung fibroblasts
Outline: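 ELISA read-out of Collagen IV in lung fibroblast cultures, 24 h post-dosing; gain of signal relative to DMSO vehicle baseline defines activity.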

[7] = read-out: Plasminogen activator inhibitor-1 (PAI1), SERPINE1 (gene 5054); assay: BSK_MyoF_PAI1: BioMAP Diversity Plus: MyoF Assay for Plasminogen activator inhibitor-1 (PAI1) Biomarker Activity (AID 2284256); conditions: primary human lung fibroblasts
Outline: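 Activity reflects increased PAI-1, determined by ELISA and compared with DMSO, in human lung fibroblasts treated for 24 h.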

[8] = read-out: Monokine induced gamma interferon (MIG), CXCL9 (gene 4283); assay: BSK_KF3CT_MIG: BioMAP Diversity Plus: KF3CT Assay for Monokine induced gamma interferon (MIG) Biomarker Activity (AID 2284248); conditions: primary human keratinocytes with fibroblasts
Outline: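 The assay uses a co-culture of human keratinocytes and foreskin fibroblasts. Measurement occurs 24 hours after dosing, with MIG detected by ELISA and the DMSO control as baseline.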

[9] = read-out: Collagen I, COL1A1 (gene 1277); assay: BSK_hDFCGF_CollagenI: BioMAP Diversity Plus: hDFCGF Assay for Collagen I Biomarker Activity (AID 2284250); conditions: primary human foreskin fibroblasts
Outline: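 ELISA read-out of Collagen I in human dermal foreskin fibroblast cultures, 24 h after dosing. Gain of signal versus DMSO vehicle defines activity.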

[10] = read-out: Interferon-inducible T-cell alpha chemoattractant (ITAC), CXCL11 (gene 6373); assay: BSK_hDFCGF_ITAC: BioMAP Diversity Plus: hDFCGF Assay for Interferon-inducible T-cell alpha chemoattractant (ITAC) Biomarker Activity (AID 2284251); conditions: primary human foreskin fibroblasts
Outline: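 I-TAC levels were read by ELISA on human dermal foreskin fibroblast primary cultures 24 h after dosing, analysed against DMSO in the positive direction. Cytotoxicity was assessed alongside by sulforhodamine B total-protein staining.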

[11] = read-out: Interleukin-8 (IL8), CXCL8 (gene 3576); assay: BSK_KF3CT_IL8: BioMAP Diversity Plus: KF3CT Assay for Interleukin-8 (IL8) Biomarker Activity (AID 2284254); conditions: primary human keratinocytes with fibroblasts
Outline: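 ELISA detection of IL-8 from a human skin co-culture, keratinocytes with foreskin fibroblasts, at 24 h following chemical exposure, with gain of signal scored against DMSO controls.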

Measured: AC50

O=C1NS(=O)(=O)c2ccccc21
inactive: [1] | [2]

CC(=O)Nc1ccc(O)cc1
inactive: [2]

CCCCCc1ccc(O)cc1
active: [3] 24 µM | [4] 16.1 µM | [5] 28 µM | [6] 20 µM | [7] 32.2 µM

Oc1ccc(Cc2ccccc2O)cc1
inactive: [8] | [9] | [10] | [11]

Oc1c(Cl)cc(Cl)cc1Sc1cc(Cl)cc(Cl)c1O
active: [8] 2.92 µM and 2.86 µM | [9] 1.32 µM and 960 nM | [10] 1.25 µM and 1.44 µM
inactive: [11]

COC1=CC(=O)C[C@@H](C)[C@]12Oc1c(Cl)c(OC)cc(OC)c1C2=O
active: [3] 20 µM | [4] 3.97 µM
inactive: [5] | [6] | [7]

CCCCCCCCCCCCCCCCCC[N+](C)(C)Cc1ccccc1
inactive: [6]
active: [3] 1.02 µM | [4] 2.09 µM | [5] 3.06 µM | [7] 2.91 µM

O=C(NO)c1ccccc1
inactive: [3] | [4] | [5] | [6] | [7]

C=COC(=O)C(C)(C)CCCCCC
active: [3] 34.2 µM | [4] 31.9 µM | [5] 34.8 µM | [6] 29.7 µM | [7] 34 µM

COCN(COC)c1nc(N(COC)COC)nc(N(COC)COC)n1
inactive: [3] | [4] | [5] | [6] | [7]

CCCCCCCCCCCC
active: [8] 20.2 µM and 20.6 µM | [9] 9.41 µM and 9.63 µM | [10] 8.55 µM and 5.79 µM | [11] 20 µM and 27.3 µM

COc1cccc(O)c1
inactive: [3] | [4] | [5] | [6] | [7]

CN(C)c1ccc(C(=C2C=CC(=[N+](C)C)C=C2)c2ccccc2)cc1
active: [3] 0.0082 µM | [4] 0.164 µM | [5] 0.647 µM | [6] 1.55 µM | [7] 0.675 µM

C[C@]12CC[C@@H]3c4ccc(O)cc4CC[C@H]3[C@@H]1C[C@@H](O)[C@@H]2O
inactive: [3] | [4] | [5] | [6] | [7]

OCCN1CN(CCO)CN(CCO)C1
inactive: [3] | [4] | [5] | [6] | [7]

COc1cc(OC)nc(NC(=O)NS(=O)(=O)Nc2ccccc2C(=O)N(C)C)n1
inactive: [3] | [4] | [5] | [6] | [7]

O=C(NCc1ncc(C(F)(F)F)cc1Cl)c1c(Cl)cccc1Cl
inactive: [3] | [4] | [5] | [6] | [7]

O=C1OC2(c3ccccc31)c1cc(I)c(O)c(I)c1Oc1c2cc(I)c(O)c1I
active: [3] 5.89 µM | [5] 9.75 µM | [6] 3.8 µM | [7] 2.72 µM

C=CC(=C)CC/C=C(\C)CCC=C(C)C
inactive: [3] | [4] | [5] | [6] | [7]

CCOC(=O)CN[C@@H](C(=O)N1CC[C@H]1C(=O)NCc1ccc(/C(N)=N/O)cc1)C1CCCCC1
inactive: [3] | [4] | [5] | [6] | [7]

C=CC(C)(CCC=C(C)C)OC(C)=O (centres undefined)
inactive: [3] | [4] | [5] | [6] | [7]

Cc1ccc(N=Nc2c(O)ccc3ccccc23)c(C)c1
inactive: [3] | [4] | [5] | [6] | [7]

O=C1c2ccc(O)c(O)c2C(=O)c2c(O)ccc(O)c21
inactive: [3] | [4] | [5] | [6] | [7]

Cc1cccc2c1ccc1ccccc12
inactive: [3] | [4] | [5] | [6] | [7]

NC(=NCCCCCCN=C(N)/N=C(\N)Nc1ccc(Cl)cc1)/N=C(\N)Nc1ccc(Cl)cc1
active: [3] 1.21 µM | [4] 2.24 µM | [5] 9.23 µM | [6] 8.69 µM | [7] 4.43 µM
